Reference: the supplement of paper PMC10498489
About 330 (14%) of roughly 2,300 compounds showed activity.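 The calls were made as follows: active = median modified Z-score above 1.96; inactive = 1.96 or below.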 A selection follows.

What follows are compounds tested on HepG2 Srxn1-GFP reporter cells (+30 nM CDDO-Me) (assay: Srxn1-GFP intensity median modified Z-score relative to plate median; higher = stronger NRF2 / oxidative stress reporter activation, active = hit call of the paper). Conditions: 10 µM; exposure time: 24h.
How it was run: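 Compound at 10 μM was applied with an NRF2 activator at 30 nM to HepG2 Srxn1-GFP BAC reporter cells for 24 h, in DMSO at no more than 0.1%, using three replicate 96-well plates seeded at 20,000 cells per well. Fixed, Hoechst-stained cells were imaged confocally and cytoplasmic GFP was scored for each cell, with images under 100 cells left out. The figure reported is the replicate median of the per-plate modified Z-score of GFP intensity. Scaling relied on 1.4826 × median absolute deviation.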

Structure (SMILES)	Srxn1-GFP intensity median modified Z-score
Cc1[nH]oc(=NS(=O)(=O)c2ccc(N)cc2)c1C [euspeclibcmpd283]	-0.063 (inactive)
C[C@]12C=CC(=O)CC1=CCC1C2[C@@H](O)C[C@@]2(C)C1CC[C@]2(O)C(=O)COC(=O)CCC(=O)O (stereo partly drawn) [euspeclibcmpd794]	0.608 (inactive)
O=C(O)CN(CCN(CC(=O)O)CC(=O)O)CCN(CC(=O)O)CC(=O)O [euspeclibcmpd916]	-0.735 (inactive)
COC1C(O)C(O)C(O)[C@@H](O)C1O (stereo partly drawn) [euspeclibcmpd1333]	-0.525 (inactive)
CCCCCC(=O)Cc1cc(O)cc(O)c1C(=O)Oc1cc(CC(=O)CCCCC)c(C(=O)O)c(OC)c1 [euspeclibcmpd1619]	-0.366 (inactive)
COc1ccc(C(=O)/C=C/c2cccc(Cl)c2)cc1	0.75 (inactive)
COc1ccc(-c2cc(=O)c3c(O)c(OC)c(OC)c(OC)c3o2)cc1 [euspeclibcmpd2317]	0.184 (inactive)
CN(Cc1cnc2[nH]c(=N)[nH]c(=N)c2n1)c1ccc(C(=O)NC(CCC(=O)O)C(=O)O)cc1 (stereo not drawn) [euspeclibcmpd190]	8.95 (active)
CCC(C)[C@H]1O[C@]2(C=C[C@@H]1C)C[C@@H]1C[C@@H](C/C=C(\C)[C@@H](OC3C[C@H](OC)C(O[C@H]4C[C@H](OC)[C@@H](NC(C)=O)[C@H](C)O4)[C@H](C)O3)[C@@H](C)/C=C/C=C3\CO[C@@H]4[C@H](O)C(C)=CC(C(=O)O1)[C@]34O)O2 (stereo partly drawn) [euspeclibcmpd495]	0.588 (inactive)
N=C(N)N/N=C\c1c(Cl)cccc1Cl [euspeclibcmpd143]	0.55 (inactive)
COc1cc(C=CC(=O)O)cc(OC)c1O [euspeclibcmpd1663]	-0.0893 (inactive)
CN(C)CCN(Cc1ccc(Cl)cc1)c1ccccn1 [euspeclibcmpd1219]	-0.833 (inactive)
CS(=O)(=O)OCCCCOS(C)(=O)=O [euspeclibcmpd40]	1.41 (inactive)
CCN[C@@H]1C[C@H](N)[C@@H](O[C@H]2OC(CN)=CC[C@H]2N)[C@H](O)[C@H]1OC1OC[C@](C)(O)[C@H](NC)[C@H]1O (stereo partly drawn) [euspeclibcmpd845]	-0.391 (inactive)
COc1ccc(=NS(=O)(=O)c2ccc(N)cc2)[nH]n1 [euspeclibcmpd409]	-0.327 (inactive)
CN1CCN(CCCN2c3ccccc3Sc3ccc(Cl)cc32)CC1 [euspeclibcmpd249]	3.78 (active)
CC(=O)Nc1cc2ccccc2oc1=O [euspeclibcmpd1797]	0.241 (inactive)

Structure (SMILES)	Srxn1-GFP intensity median modified Z-score
CN1CCC(=C2c3ccccc3C=Cc3ccccc32)CC1 [euspeclibcmpd890]	7.54 (active)
O=C(C=Cc1ccc(O)cc1)c1ccc(O)cc1O [euspeclibcmpd1984]	13.1 (active)
N=c1[nH]c(F)nc2c1ncn2[C@@H]1O[C@H](COP(=O)(O)O)[C@@H](O)[C@@H]1O [euspeclibcmpd850]	0.307 (inactive)
CC(=O)Nc1cccc(O)c1 [euspeclibcmpd1259]	-0.0594 (inactive)
COc1ccc(-c2oc3ccccc3c(=O)c2OC)cc1 [euspeclibcmpd1341]	0.287 (inactive)
CC(=O)OCC(=O)C1CCC2C3CC=C4CC(=O)CC[C@]4(C)C3CC[C@]12C (stereo partly drawn) [euspeclibcmpd6]	-0.444 (inactive)
CCN(CC)CCNC(=O)COc1ccc(OC)cc1 [euspeclibcmpd2435]	-0.25 (inactive)
Cc1ccc(C)c(N2C(=O)c3ccc(C(=O)OCC(=O)N4CCc5ccccc54)cc3C2=O)c1	1.06 (inactive)
CCC(CCC(C)[C@H]1CCC2C3CC=C4C[C@@H](O)CC[C@]4(C)C3CC[C@@]21C)C(C)C (stereo partly drawn) [euspeclibcmpd1675]	-0.236 (inactive)
COc1ccc(C(=O)c2ccc(O)cc2)c(O)c1O [euspeclibcmpd1507]	-0.213 (inactive)
CC(=O)OCC(=O)[C@@]1(O)CCC2C3CC=C4CC(=O)C=C[C@]4(C)[C@@]3(F)[C@@H](O)C[C@@]21C (stereo partly drawn) [euspeclibcmpd2402]	-0.201 (inactive)
O=C(O[C@@H]1Cc2c(O)cc(O)cc2OC1c1cc(=O)c(O)c2c(O)c(O)cc(C3Oc4cc(O)cc(O)c4C[C@H]3O)c2c1)c1cc(O)c(O)c(O)c1 (stereo partly drawn) [euspeclibcmpd1583]	-0.77 (inactive)
C=C1c2cccc(O)c2C(=O)C2C(=O)[C@]3(O)C(=O)C(C(N)=O)C(=O)C(N(C)C)[C@@H]3[C@@H](O)[C@H]12 (stereo partly drawn) [euspeclibcmpd374]	0.0721 (inactive)
CC(C)=CCC/C(C)=C/CC/C(C)=C/CC/C(C)=C/CC/C(C)=C/CC/C(C)=C/CC/C(C)=C/CC/C(C)=C/CC/C(C)=C/CO [euspeclibcmpd1640]	-0.00439 (inactive)
Cc1onc(-c2ccccc2)c1C(=O)NC1C(=O)N2C1SC(C)(C)C2C(=O)O (stereo not drawn) [euspeclibcmpd2397]	-0.382 (inactive)
CC(C(=O)O)C1CCC2C3CC=C4CC(O)CCC4(C)C3CCC12C (stereo not drawn) [euspeclibcmpd1985]	0.801 (inactive)
